“And” between values parts separate entries of the source, which are not always exact repeats. Equal values may be shown once. Results filed as inconclusive are left out. Some structures have more than one record in an assay (separate samples or runs), and their calls can disagree. The source made the active and inactive calls. How the source made its calls, unless noted: active means hit-call score of the fitted dose curve at least 0.9, where 1 is the maximum; inconclusive means response in the unintended direction; inactive means score below 0.9.
Tests used:
[1] = ATG_TGFb_CIS: Attagene CIS-FACTORIAL HepG2 Assay for human Transforming Growth Factor (TGF) (AID 2282967; active means hit-call score of the fitted dose curve at least 0.9, where 1 is the maximum; inactive means score below 0.9); conditions: HepG2 Attagene CIS TGFb reporter, mRNA transcription; actives raise or lower the signal
Summary of the method: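 Readout: fluorescently labeled reporter cDNA fragments resolved by capillary electrophoresis after RT-PCR. Transfected HepG2 cells dosed for 24 h; endogenous TF activity at TGFB1-linked cis element; gain or loss fitted relative to DMSO.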

[2] = target: Estrogen receptor (Homo sapiens) (UniProt P03372); test: ATG_ERa_TRANS: Attagene TRANS-FACTORIAL HepG2 Assay for human Estrogen Receptor alpha (ERa) (AID 2282970); conditions: HepG2 Attagene TRANS ERa GAL4 reporter, mRNA
Chain of Estrogen receptor (Homo sapiens) (P03372 whole entry, looked up, the tested form may be a part): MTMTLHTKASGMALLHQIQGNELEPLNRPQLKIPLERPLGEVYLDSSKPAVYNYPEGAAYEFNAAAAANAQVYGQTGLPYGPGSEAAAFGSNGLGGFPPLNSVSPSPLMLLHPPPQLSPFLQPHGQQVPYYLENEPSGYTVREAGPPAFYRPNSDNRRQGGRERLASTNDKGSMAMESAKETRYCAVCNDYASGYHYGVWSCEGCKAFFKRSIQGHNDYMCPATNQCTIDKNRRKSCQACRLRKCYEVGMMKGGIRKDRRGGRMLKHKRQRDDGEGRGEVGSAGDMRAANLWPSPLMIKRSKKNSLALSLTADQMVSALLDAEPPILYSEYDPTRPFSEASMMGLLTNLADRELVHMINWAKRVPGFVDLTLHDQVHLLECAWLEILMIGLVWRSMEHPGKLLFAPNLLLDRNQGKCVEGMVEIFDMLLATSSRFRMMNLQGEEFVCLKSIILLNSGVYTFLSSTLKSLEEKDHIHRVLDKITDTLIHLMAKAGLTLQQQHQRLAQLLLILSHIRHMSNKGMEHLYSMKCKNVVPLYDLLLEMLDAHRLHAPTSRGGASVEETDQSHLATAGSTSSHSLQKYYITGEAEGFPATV
Summary of the method: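 Reporter mRNA induction after 24 hours, detected by fluorescent RT-PCR and capillary electrophoresis, gives the read-out. Cells are HepG2 transiently transfected with GAL4-UAS reporter transcription units responding to chimeric NR-Gal4. Activity is taken as gain of signal over DMSO baseline.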

[3] = target: X-box-binding protein 1 (Homo sapiens) (UniProt P17861); test: ATG_Xbp1_CIS: Attagene CIS-FACTORIAL HepG2 Assay for human X-box Binding Protein 1 (XBP1) (AID 2282972; active means hit-call score of the fitted dose curve at least 0.9, where 1 is the maximum; inactive means score below 0.9); conditions: HepG2 XBP1 cis-element reporter, Attagene multiplex; actives raise or lower the signal
Chain of X-box-binding protein 1 (Homo sapiens) (P17861 whole entry, looked up): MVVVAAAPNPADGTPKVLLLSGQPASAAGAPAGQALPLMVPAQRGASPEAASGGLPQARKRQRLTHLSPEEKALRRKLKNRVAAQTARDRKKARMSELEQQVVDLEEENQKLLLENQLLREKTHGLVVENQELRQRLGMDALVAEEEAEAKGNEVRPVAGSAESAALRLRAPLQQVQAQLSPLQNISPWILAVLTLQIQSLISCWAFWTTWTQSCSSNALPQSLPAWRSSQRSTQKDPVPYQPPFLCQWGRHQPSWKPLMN
Summary of the method: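 Reporter transcripts were quantified by RT-PCR with fluorescent primer extension and capillary electrophoresis after 24 h chemical exposure. Cells: transiently transfected HepG2 carrying cis-regulated reporter constructs; data fitted bidirectionally relative to DMSO.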

[4] = ATG_M_19_TRANS: Attagene TRANS-FACTORIAL HepG2 Assay for M19 Transcription Factor (Internal Marker) (AID 2282974); conditions: HepG2 Attagene TRANS-FACTORIAL M19 internal marker reporter
Summary of the method: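 Background-control readout: after 24 h chemical exposure of transfected HepG2 carrying GAL4-driven reporter units, RNA was reverse-transcribed, amplified, fluorescently labeled and sized by capillary electrophoresis; gain-of-signal fit against DMSO.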

[5] = ATG_GAL4_TRANS: Attagene TRANS-FACTORIAL HepG2 Assay for GAL4 (Internal Marker) (AID 2282976); conditions: HepG2 Attagene TRANS GAL4 internal marker reporter
Summary of the method: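 RT-PCR/capillary electrophoresis readout of reporter mRNA. HepG2, transient MRTU transfection (GAL4-UAS reporters), 24 h compound exposure. Background-control endpoint, positive direction vs DMSO baseline.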

[6] = target: Glucocorticoid receptor (Homo sapiens) (UniProt P04150); test: ATG_GR_TRANS: Attagene TRANS-FACTORIAL HepG2 Assay for human Glucocorticoid Receptor (GR) (AID 2282978); conditions: HepG2 Attagene TRANS GR reporter, mRNA transcription;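 further: activators score as hits since higher reporter transcript over DMSO is fitted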
Chain of Glucocorticoid receptor (Homo sapiens) (P04150 whole entry, looked up, the tested form may be a part): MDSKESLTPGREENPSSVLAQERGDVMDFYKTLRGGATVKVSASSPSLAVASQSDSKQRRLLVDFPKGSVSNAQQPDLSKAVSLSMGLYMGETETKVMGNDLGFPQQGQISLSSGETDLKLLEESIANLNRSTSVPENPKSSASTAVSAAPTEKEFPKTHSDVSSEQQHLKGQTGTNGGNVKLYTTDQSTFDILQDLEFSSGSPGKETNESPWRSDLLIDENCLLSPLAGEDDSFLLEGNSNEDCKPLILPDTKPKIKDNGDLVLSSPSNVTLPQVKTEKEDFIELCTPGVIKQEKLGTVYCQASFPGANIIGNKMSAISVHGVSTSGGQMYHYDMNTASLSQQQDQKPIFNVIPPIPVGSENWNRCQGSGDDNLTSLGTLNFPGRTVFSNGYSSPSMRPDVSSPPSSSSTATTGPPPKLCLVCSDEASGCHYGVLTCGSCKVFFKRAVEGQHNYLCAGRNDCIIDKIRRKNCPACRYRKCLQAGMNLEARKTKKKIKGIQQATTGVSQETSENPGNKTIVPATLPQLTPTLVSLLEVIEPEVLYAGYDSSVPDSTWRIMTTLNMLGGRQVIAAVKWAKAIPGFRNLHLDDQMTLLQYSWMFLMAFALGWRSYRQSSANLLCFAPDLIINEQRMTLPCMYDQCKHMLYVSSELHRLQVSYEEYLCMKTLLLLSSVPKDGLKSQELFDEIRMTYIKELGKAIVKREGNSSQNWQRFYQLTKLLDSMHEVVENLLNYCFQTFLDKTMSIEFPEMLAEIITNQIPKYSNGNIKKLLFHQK
Summary of the method: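 Readout is reporter transcript from a chimeric GR-Gal4 acting on GAL4-UAS in transfected human HepG2 liver cells after 24 h exposure, quantified by RT-PCR and capillary electrophoresis. Activation fitted upward against DMSO.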

[7] = target: Bile acid receptor (Homo sapiens) (UniProt Q96RI1); test: ATG_FXR_TRANS: Attagene TRANS-FACTORIAL HepG2 Assay for Farnesoid X Receptor (FXR) (AID 2282979); conditions: HepG2 Attagene TRANS FXR-GAL4 reporter transcription;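 further: hits raise reporter mRNA above DMSO so AC50 marks FXR activation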
Chain of Bile acid receptor (Homo sapiens) (Q96RI1 whole entry, looked up, the tested form may be a part): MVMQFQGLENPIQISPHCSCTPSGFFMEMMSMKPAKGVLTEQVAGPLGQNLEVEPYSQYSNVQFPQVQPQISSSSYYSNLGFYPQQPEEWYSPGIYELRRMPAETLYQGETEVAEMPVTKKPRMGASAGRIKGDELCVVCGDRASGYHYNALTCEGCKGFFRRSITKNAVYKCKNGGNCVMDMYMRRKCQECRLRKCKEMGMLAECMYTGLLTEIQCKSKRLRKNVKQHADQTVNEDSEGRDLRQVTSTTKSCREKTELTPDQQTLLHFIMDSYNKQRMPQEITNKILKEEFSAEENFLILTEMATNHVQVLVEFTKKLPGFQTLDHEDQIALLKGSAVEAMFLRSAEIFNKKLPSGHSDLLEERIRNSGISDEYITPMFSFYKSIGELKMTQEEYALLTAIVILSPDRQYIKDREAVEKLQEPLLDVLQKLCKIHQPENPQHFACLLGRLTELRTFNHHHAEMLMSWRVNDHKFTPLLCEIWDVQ
Summary of the method: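 Read-out: fluorescent reporter transcripts quantified by capillary electrophoresis after RT-PCR of total RNA. Source cells were HepG2 transiently carrying chimeric NR-GAL4 plus GAL4-UAS reporter units, dosed 24 h. Activity fitted upward relative to DMSO baseline.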

Row | Structure (SMILES) | outcome [1] | AC50 [2] | AC50 [3] | outcome [3] | outcome [4] | outcome [5] | AC50 [6] | outcome [6] | AC50 [7] | outcome [7] | outcome [2]
1 | CC(C)CCCCCCc1ccc(O)cc1 | inactive | 735 nM (active) [middle of 4 runs] | 16.6 µM (active) and 19.4 µM (active) and 18.5 µM (active) | inactive | inactive | inactive | 42.2 µM (active) | inactive | 19.2 µM (active) | inactive | –
2 | O=C(Nc1ccc([N+](=O)[O-])cc1Cl)c1cc(Cl)ccc1O | inactive | – | 493 nM (active) | – | inactive | – | – | – | – | – | –
3 | CCCCCOC(=O)COc1cc(N2C(=O)C3=C(CCCC3)C2=O)c(F)cc1Cl | inactive | – | – | inactive | inactive | – | – | inactive | – | – | inactive
4 | C=CCOC(Cn1ccnc1)c1ccc(Cl)cc1Cl (stereo not drawn) | inactive | – | – | inactive | inactive | inactive | – | inactive | – | – | –

Source: PubChem BioAssay (EPA / NIEHS)
